Data taken from the supplement of paper PMC11732987, “Enantioselective OTUD7B fragment discovery through chemoproteomics screening and high-throughput optimisation” (Communications Chemistry, 2025).

Key:
Assay in all cases: log2 ratio of Biotin-Ahx-Ub-VS probe labelling (fragment/DMSO); higher = less target engagement (more negative = stronger competition), active = hit call of the paper (q ≤ 0.05, log2 ratio ≤ -1)
Conditions in all cases: compound concentration: 200 uM; treatment time: 3 h
[1] = molecular target: USP34 (UniProt Q70CQ2)
In short: (§1)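 HEK293T lysate (495 µg per sample, in Tris/CHAPS/IGEPAL buffer with protease inhibitors) was exposed in triplicate for 3 h to fragment at 200 µM or to vehicle, then to Biotin-Ahx-Ub-VS at 0.5 µM final for 1 h. Labelled DUBs were enriched on NeutrAvidin, digested with LysC and trypsin, and analysed by diaPASEF LC-MS/MS. Spectronaut label-free quantities were normalised to the global median, and values are average log2 ratios of fragment over vehicle from an unpaired t-test. Only proteins with ≥2 unique peptides were used.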

[2] = molecular target: T1, USP36 (UniProt Q9P275)
T1 sequence (whole entry): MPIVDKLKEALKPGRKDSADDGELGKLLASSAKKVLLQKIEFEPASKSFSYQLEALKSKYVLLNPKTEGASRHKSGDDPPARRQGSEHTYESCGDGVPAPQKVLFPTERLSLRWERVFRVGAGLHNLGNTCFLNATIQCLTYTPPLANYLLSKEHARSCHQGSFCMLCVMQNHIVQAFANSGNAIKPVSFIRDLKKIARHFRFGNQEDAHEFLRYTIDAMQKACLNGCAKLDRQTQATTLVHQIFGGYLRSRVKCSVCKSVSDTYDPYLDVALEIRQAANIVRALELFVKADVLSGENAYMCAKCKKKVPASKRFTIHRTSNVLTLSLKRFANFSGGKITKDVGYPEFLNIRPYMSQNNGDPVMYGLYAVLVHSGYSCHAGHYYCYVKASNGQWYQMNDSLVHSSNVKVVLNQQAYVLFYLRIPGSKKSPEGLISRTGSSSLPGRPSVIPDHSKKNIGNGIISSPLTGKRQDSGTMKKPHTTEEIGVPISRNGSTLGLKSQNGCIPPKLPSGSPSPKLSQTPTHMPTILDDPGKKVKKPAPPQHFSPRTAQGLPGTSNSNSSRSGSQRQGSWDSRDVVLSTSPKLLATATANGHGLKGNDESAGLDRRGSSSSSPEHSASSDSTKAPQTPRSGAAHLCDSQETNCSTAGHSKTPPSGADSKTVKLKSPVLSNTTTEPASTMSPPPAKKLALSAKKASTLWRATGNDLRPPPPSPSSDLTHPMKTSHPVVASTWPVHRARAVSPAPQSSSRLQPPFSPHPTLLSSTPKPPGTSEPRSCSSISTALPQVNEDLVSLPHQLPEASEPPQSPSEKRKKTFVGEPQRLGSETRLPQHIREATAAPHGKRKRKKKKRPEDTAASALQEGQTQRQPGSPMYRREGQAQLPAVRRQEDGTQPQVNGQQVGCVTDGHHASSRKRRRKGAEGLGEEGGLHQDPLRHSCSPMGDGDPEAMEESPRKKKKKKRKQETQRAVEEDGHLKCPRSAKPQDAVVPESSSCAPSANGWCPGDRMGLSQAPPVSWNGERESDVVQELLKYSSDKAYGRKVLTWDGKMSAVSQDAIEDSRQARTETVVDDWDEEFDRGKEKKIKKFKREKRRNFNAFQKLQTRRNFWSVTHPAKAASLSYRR
In short: as §1

[3] = molecular target: T2, USP38 (UniProt Q8NB14)
T2 sequence (whole entry): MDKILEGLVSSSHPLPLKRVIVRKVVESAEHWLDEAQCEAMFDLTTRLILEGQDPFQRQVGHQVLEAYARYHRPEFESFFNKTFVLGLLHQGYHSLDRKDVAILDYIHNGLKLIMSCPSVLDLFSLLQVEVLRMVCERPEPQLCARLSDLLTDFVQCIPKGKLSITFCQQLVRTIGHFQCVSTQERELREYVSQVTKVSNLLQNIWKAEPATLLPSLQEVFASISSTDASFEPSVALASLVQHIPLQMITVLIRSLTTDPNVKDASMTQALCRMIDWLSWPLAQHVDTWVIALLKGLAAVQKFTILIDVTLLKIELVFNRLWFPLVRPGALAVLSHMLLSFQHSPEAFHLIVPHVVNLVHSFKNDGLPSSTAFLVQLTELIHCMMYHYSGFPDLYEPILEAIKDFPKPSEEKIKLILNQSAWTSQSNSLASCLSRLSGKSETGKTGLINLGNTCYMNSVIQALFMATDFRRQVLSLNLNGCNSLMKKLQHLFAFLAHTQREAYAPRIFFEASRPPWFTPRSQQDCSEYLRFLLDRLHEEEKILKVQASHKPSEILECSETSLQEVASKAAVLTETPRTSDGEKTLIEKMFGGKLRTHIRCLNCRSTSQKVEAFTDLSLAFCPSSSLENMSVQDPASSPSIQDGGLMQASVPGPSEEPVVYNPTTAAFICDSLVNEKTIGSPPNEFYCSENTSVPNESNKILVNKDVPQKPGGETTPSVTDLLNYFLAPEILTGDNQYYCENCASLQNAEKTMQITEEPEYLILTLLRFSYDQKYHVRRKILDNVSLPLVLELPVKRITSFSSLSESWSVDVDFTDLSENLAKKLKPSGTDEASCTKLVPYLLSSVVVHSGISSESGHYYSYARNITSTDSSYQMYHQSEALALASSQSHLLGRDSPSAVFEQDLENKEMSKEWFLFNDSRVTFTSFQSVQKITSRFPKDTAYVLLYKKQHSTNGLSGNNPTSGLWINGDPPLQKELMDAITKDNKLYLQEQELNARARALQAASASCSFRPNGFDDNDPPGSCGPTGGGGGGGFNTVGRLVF
In short: as §1

[4] = molecular target: T3, USP39 (UniProt Q53GS9)
T3 sequence (whole entry): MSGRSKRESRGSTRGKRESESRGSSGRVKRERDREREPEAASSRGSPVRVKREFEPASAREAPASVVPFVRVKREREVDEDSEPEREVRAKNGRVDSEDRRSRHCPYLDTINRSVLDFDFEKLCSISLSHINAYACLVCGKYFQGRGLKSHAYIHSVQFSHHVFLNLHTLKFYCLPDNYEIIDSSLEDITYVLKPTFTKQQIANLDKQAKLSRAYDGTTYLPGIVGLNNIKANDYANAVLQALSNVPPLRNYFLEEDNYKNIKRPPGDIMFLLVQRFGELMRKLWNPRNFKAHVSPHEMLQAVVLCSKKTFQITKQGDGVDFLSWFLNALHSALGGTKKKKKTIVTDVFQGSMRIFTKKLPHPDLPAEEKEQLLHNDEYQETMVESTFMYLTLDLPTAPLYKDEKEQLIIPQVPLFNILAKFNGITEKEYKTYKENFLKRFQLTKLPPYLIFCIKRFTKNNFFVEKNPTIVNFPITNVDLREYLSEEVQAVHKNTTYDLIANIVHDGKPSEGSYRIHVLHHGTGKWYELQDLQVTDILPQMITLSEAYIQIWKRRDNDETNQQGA
In short: as §1

[5] = molecular target: T4, USP4 (UniProt Q13107)
T4 sequence (whole entry): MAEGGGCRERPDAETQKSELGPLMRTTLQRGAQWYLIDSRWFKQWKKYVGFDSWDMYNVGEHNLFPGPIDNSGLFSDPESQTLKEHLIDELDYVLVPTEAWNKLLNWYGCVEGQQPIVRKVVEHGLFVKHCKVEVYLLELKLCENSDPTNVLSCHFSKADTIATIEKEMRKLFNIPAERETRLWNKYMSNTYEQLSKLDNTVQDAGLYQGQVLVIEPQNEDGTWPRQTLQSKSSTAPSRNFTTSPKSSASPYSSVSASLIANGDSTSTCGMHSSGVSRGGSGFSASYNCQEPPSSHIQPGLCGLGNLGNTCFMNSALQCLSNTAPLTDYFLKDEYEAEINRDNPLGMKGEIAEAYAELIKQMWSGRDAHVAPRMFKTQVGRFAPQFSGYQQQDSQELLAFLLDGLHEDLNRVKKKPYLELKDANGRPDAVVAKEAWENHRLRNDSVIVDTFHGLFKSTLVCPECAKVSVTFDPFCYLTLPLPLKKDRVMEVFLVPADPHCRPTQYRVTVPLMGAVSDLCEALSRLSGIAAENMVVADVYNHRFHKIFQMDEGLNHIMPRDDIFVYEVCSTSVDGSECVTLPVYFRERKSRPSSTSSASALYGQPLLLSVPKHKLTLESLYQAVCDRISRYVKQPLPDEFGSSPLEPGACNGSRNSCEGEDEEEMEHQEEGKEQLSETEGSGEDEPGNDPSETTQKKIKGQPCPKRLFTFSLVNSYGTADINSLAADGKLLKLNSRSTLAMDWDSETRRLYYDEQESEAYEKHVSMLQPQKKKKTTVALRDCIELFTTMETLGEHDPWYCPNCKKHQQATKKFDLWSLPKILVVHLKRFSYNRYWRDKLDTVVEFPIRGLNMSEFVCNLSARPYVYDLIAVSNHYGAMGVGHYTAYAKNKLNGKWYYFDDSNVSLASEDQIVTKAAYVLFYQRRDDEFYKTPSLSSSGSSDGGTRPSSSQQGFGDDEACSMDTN
In short: as §1

Measured: log2 ratio of Biotin-Ahx-Ub-VS probe labelling

Chain of USP34 (Q70CQ2 whole entry, the tested form may be a part): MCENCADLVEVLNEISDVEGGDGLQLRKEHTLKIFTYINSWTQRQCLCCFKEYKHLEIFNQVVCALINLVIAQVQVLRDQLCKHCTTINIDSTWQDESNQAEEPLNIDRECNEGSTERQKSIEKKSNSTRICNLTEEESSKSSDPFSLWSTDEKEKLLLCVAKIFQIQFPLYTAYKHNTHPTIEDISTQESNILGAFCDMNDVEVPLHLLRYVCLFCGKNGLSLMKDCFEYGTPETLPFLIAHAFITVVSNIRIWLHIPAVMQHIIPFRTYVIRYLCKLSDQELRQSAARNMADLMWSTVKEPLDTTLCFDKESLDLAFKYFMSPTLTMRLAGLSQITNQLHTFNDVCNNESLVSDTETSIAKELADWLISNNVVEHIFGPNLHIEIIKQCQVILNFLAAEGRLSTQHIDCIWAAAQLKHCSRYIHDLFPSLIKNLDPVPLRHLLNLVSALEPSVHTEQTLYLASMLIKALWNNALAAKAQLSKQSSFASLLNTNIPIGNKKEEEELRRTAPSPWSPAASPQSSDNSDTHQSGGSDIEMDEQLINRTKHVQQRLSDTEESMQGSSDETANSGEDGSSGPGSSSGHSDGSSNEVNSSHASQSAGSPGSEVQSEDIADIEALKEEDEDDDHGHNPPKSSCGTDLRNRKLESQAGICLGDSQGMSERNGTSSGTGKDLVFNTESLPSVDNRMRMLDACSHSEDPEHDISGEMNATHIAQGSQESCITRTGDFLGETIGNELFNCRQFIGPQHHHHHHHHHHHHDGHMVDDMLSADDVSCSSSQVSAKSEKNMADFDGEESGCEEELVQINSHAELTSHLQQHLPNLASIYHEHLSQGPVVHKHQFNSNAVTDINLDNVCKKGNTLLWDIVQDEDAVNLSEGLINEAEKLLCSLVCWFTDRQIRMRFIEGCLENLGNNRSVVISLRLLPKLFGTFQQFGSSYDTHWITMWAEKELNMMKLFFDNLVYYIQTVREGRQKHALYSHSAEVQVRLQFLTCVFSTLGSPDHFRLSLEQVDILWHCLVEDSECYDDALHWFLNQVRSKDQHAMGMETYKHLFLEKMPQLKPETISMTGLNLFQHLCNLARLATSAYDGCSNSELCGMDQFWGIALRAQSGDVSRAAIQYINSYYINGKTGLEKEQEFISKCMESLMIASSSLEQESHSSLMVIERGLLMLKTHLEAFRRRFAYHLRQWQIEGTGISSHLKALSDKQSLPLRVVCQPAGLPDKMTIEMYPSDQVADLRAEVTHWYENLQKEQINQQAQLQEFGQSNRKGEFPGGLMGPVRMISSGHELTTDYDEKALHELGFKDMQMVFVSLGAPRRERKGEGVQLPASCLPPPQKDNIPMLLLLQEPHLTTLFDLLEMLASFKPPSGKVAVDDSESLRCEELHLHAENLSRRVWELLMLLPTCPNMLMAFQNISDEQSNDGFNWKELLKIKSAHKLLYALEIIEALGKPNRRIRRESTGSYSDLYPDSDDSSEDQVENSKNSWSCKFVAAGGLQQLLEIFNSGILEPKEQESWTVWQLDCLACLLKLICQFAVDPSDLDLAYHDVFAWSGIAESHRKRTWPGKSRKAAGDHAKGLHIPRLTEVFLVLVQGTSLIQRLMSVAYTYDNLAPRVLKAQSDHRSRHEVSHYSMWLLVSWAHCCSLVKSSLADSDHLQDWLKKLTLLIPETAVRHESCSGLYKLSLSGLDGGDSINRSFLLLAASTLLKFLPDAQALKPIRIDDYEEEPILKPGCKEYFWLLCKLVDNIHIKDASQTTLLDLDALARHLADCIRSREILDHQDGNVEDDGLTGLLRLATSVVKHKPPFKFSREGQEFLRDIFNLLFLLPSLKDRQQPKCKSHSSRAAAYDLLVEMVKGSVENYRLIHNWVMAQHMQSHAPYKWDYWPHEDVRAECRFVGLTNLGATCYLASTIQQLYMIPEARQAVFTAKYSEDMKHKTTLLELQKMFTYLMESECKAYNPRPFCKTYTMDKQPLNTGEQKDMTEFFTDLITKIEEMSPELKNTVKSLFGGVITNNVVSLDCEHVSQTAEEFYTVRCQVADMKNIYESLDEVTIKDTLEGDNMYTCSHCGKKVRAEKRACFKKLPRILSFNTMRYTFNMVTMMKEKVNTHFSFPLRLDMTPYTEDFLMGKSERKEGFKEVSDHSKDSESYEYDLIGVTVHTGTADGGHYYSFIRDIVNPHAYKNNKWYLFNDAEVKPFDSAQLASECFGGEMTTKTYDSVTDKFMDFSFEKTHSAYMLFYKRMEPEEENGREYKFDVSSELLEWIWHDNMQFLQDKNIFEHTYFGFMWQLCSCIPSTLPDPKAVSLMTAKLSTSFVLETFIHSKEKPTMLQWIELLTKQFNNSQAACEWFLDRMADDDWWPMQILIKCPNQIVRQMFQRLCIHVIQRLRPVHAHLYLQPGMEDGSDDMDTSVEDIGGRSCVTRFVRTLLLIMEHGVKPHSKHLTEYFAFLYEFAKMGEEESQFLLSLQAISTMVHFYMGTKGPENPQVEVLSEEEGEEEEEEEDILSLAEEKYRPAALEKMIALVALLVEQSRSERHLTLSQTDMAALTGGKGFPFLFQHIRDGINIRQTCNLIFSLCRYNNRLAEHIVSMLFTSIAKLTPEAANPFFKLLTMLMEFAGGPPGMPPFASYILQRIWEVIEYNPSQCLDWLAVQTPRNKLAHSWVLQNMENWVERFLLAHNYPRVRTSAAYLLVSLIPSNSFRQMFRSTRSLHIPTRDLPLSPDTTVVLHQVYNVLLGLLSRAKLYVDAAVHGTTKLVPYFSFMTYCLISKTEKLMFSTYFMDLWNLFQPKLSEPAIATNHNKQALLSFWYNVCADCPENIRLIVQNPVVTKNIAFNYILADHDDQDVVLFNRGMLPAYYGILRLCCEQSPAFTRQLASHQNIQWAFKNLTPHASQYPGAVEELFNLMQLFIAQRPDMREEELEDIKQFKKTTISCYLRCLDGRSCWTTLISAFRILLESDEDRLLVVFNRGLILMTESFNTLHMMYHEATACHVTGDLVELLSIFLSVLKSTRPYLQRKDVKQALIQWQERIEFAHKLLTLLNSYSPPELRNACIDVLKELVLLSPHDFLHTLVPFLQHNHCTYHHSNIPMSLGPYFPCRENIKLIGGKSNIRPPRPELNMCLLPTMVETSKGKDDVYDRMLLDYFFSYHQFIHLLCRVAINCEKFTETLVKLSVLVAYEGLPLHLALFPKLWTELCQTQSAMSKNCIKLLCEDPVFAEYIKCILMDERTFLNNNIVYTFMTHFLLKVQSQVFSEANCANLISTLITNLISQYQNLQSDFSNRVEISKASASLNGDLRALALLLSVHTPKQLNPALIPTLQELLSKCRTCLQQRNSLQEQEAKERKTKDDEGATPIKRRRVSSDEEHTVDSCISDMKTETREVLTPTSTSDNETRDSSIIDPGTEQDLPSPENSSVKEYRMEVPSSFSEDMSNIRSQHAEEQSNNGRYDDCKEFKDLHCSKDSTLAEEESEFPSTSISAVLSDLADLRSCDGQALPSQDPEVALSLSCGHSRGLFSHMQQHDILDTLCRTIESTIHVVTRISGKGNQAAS

O=C(CCl)N1CCCCC12CCOCC2
inactive: [1] -0.284 | [2] -0.239 | [3] -0.4 | [4] -0.243 | [5] -0.266
